Assay outcomes: PubChem, several laboratories
Wnt bcat act – Wnt/beta-catenin pathway activators, primary screen, cell-based, plate reader, single point | activation, % at 9.35 µM | Wnt/beta-catenin reporter cell assay, activator | AID 743398, 2014 | 300,000 compounds, 1.2% hits; in the data active = activation above about 30%, passing the limit was not always enough; inconclusive = no clear call, values can overlap the other calls;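 note: 0% = neutral control wells and 100% = positive control wells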
HSF1 activator – HSF-1 activators, primary screen, NIH3T3-HGL cells, MG132 stress, luminescence, single point | NIH3T3-HGL HSF-1 luciferase reporter, 8 h; 100% = twice DMSO control signal | activation, % at 9 µM | 300,000 compounds, 1.7% hits;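 active = mean replicate activation of at least 50% with a set share of replicates each reaching 50%; inconclusive = only one of those two conditions met; inactive = mean below 50% and too few replicates reaching it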;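 note: 0% = median of the neutral control wells and 100% = twice that signal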
MITF TRPM1 HTS – activators of MITF-driven TRPM1 promoter reporter, primary screen, cell-based, SK-MEL-5, luciferase, single point; SK-MEL-5 TRPM1-promoter luciferase, 24 h; % of positive control, neutral wells = 0; activation, % at 12.5 µM; 300,000 compounds, 0.75% hits;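 active = mean activation of at least 80% with every replicate also reaching 80%; inconclusive = mean reaches 80% but some replicate falls short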;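 note: 0% = neutral control wells and 100% = parthenolide positive control wells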
SMARCA2 act – SMARCA2 (BRM) function activators, primary screen, cell-based, luminescence, high throughput; MG213 cells, MMTV-luciferase reporter, dexamethasone, overnight; activation, % at 9.1 µM; 370,000 compounds, 1% hits; AID 652017, 2013; in the data active = activation above about 7.8%;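 note: 0% = vehicle wells and 100% = reference activator wells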
HSF1 inhib – HSF1 inhibitors in luciferase reporter cells, primary screen, cell-based, NIH3T3, luminescence; NIH3T3-HGL HSE-luciferase, MG132-induced, luminescence 8 h; stronger effect = lower value; 300,000 compounds, 0.77% hits; AID 2098, 2009; activity change, negative = inhibition, % at 7.5 µM (by protocol);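 active = more than half of replicate wells show activity change below -50%, luminescence cut by over half; inconclusive = some wells, but at most half, below -50%; inactive = no replicate well below -50%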;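 note: luciferase reports HSF-1 transcriptional activity via heat shock element; 0% = median of DMSO wells and -100% = zero luminescence signal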
esBAF inh – Bmi1 luciferase reporter increase in mESCs, primary screen, esBAF inhibitor project, mouse ES cells, Bmi1 luciferase knock-in, single point. 24 h; 100% = twice the neutral-well signal. reporter increase, % at 12.5 µM. 350,000 compounds, 2% hits; in the data active = activation above about 40%; inconclusive = no clear call, values can overlap the other calls;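 note: 0% = median of the plate's neutral control wells and 100% = double that signal; a rise in the Bmi1 reporter signal indicates esBAF inhibition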
Numbers without * were called inactive; u = inconclusive; x = no result shown. This is a sample that favours compounds with a hit; in the whole collection about 4.3% have one here.

SMILES | Wnt bcat act | HSF1 activator | MITF TRPM1 HTS | SMARCA2 act | HSF1 inhib | esBAF inh
CCOC(=O)Cn1nnnc1C(C(C)C)N(Cc1cc2c(C)cc(C)cc2[nH]c1=O)C1CCCC1 (centres undefined) | x | 123* | 9 | -1 | 86 | 3
CN(C)S(=O)(=O)c1ccc2c(c1)C(=NNC(N)=O)c1cc(S(=O)(=O)N(C)C)ccc1-2 | 0 | 0 | -8 | 4 | -4 | -4
Cc1cccc(NC(=O)COC(=O)c2cccc3c2C(=O)c2ccccc2C3=O)c1C | -3 | 47 | -5 | -2 | 28 | x
N#C/C(=C/c1ccc(N2CCCCCC2)o1)c1cccc(F)c1 | x | 81* | 86* | 0 | 48 | 30
CC(C)N(C[C@@H]1[C@H](c2ccccc2)[C@@H](CO)N1S(C)(=O)=O)C(=O)CN(C)C | x | x | x | x | x | -1
N#CCc1ccc(NC(=O)Nc2cccc3ccccc23)cc1 | x | -82 | 16 | x | -78* | 49*
CC12CCC(=O)N1C(C(=O)Nc1cccc3ccccc13)CS2 (centres undefined) | x | 70* | 11 | 3 | 40 | 5
CCOC(=O)C1(Cc2cccc(OC)c2)CCCN(C(=O)CNC(C)=O)C1 (centres undefined) | 10 | 19 | 64 | 7 | 19 | 65*
COc1ccc(-c2csc(NCc3ccco3)n2)cc1C | x | 1 | u | x | 1 | 66*
COC(=O)c1nn(-c2cccc(C(F)(F)F)c2)c(=O)cc1Sc1ccccn1 | x | -65 | x | 1 | -52* | 2
CC(C)NC(=O)Nc1ccc2c(c1)C(=O)N([C@@H](C)CO)C[C@@H](C)[C@H](CN(C)C)O2 | x | x | x | x | x | 7
CCC1COCCS(=O)(=O)N1Cc1ccccc1C (centres undefined) | -2 | -69 | 1 | -2 | -61* | -1
CCS(=O)(=O)n1nc(-c2ccccc2)cc1N | 2 | 5 | x | -4 | -1 | -1
CCCC(=O)Nc1ccc2c(c1)C(=O)N(C)C[C@H](OC)[C@H](C)CN(Cc1nccs1)[C@H](C)CO2 | x | x | x | x | x | 3
CSc1nc(NC(C)(C)C)nc(Oc2ccc(=O)[nH]n2)n1 | x | 52* | -1 | -1 | 27 | 7
CCc1ccc(C2=NNC(=Nc3cccc(S(=O)(=O)N(C)C)c3)SC2)cc1 | -12 | -78 | -46 | -8 | -77* | x
CCC(=O)c1ccc(N2CCN(C(=O)c3ccccc3F)CC2)c(F)c1 | -3 | 5 | -2 | 0 | 0 | x
O=C(CCC1CCCCC1)Nc1ccccc1-c1ccccc1 | -5 | -10 | -5 | -2 | 2 | -2
NC(=O)c1cnn(-c2cc(Oc3ccccc3)ncn2)c1N | 8 | 34 | 87* | 6 | 4 | 37
COc1cc(NC(=O)c2cc3c(C)nc4ccccc4c3o2)cc(OC)c1OC | 0 | -52 | 7 | -4 | -51* | 9
CCCNC(=O)N1C[C@@H](C)[C@H](OC)CN(C)C(=O)c2ccc(NC(=O)CCC)cc2OC[C@@H]1C | x | x | x | x | x | -7
Cc1cccc(NC(=O)c2sc3nc(-c4ccccc4)cn3c2C)n1 | 5 | -8 | 9 | -1 | -14 | 51*
CC1OC1c1ccc(-c2ccc(C3OC3C)cc2)cc1 (centres undefined) | 18 | x | 90* | 3 | x | 77*
Cn1c(=O)c2c(nc(Oc3cccc(O)c3)n2C)n(C)c1=O | 1 | -80 | 1 | 2 | -77* | 8
O=C(CSc1nnnn1C1CCCCC1)Nc1cccc(NC(=O)c2ccco2)c1 | 60* | -15 | 11 | 0 | 0 | 8
SMILES | Wnt bcat act | HSF1 activator | MITF TRPM1 HTS | SMARCA2 act | HSF1 inhib | esBAF inh
COc1ccc(S(=O)(=O)Nc2ccc3c(c2)C(=O)N([C@H](C)CO)C[C@@H](C)[C@H](CN(C)C(=O)NC(C)C)OCCCC[C@@H](C)O3)cc1 | x | x | x | x | x | -3
C#CCSc1nnc(-c2ccc(C)cc2)o1 | x | 61* | x | 4 | 37 | u
C[C@@H]1CN([C@@H](C)CO)C(=O)c2cc(C#CC3(O)CCCC3)cnc2O[C@H]1CN(C)C(=O)Nc1ccc2c(c1)OCO2 | x | x | x | x | x | 21
C[C@H]1CN([C@@H](C)CO)C(=O)c2cc(-c3ccc(F)cc3)cnc2O[C@@H]1CN(C)S(C)(=O)=O | x | x | x | x | x | 0
O=C(Nc1cccc(Cl)c1)N1C[C@H]2[C@@H](c3ccccc31)[C@H](CO)N2C(=O)C1CC1 | x | x | x | x | x | -2
COc1ccc(NC(=O)/C(Cl)=C(/Cl)S(=O)Cc2ccccc2)cn1 (centres undefined) | x | -93 | -103 | -7 | -93* | x
O=C(Nc1ccc(CN2CCCCC2)cc1)Nc1ccccc1Cl | x | 29 | 73 | 5 | 19 | x
Cc1ccc(-c2csc(C(O)c3ccc(F)cc3)n2)cc1C (centres undefined) | 26 | x | x | 2 | x | 24
COCCn1c(C)cc(C2=NNC(=NC3CC3)SC2)c1C | -8 | -67 | -101 | -9 | -64* | x
O=C(NC1CCCCC1)N(c1ccccc1)c1nnc(-c2cccc([N+](=O)[O-])c2)s1 | 12 | x | x | 3 | x | 66*
CCOC(=O)CC(=O)COc1nc2cc3c(nc2o1)CCCC3 | 0 | 8 | x | 4 | 1 | 59*
COc1cccc2oc3ccc(C#CC4(N)CCCCC4)cc3c(=O)c12 | 19 | -26 | -24 | 7 | -19 | 1
CO[C@@H]1CN(C)C(=O)c2ccc(NS(=O)(=O)c3ccc(C)cc3)cc2OC[C@@H](C)N(C(=O)NC(C)C)C[C@@H]1C | x | x | x | x | x | 3
O=C(NCCN1CCOCC1)c1cc2ccccc2o1 | 2 | 61* | x | 1 | 25 | 3
Cc1cc(C(=O)CN2C(=O)c3ccccc3C2=O)c(C)n1Cc1cccs1 | -2 | 27 | -7 | 0 | 8 | -27
COc1cc(C(=O)Nc2ccc3c(c2)OCO3)ccc1-n1cnnn1 | x | 4 | 2 | -5 | -5 | 12
CC(=O)Nc1c(Cl)cc2c(c1Cl)Cc1ccccc1-2 | 3 | x | 3 | -2 | x | x
COCC#Cc1ccc([C@@H]2[C@H](C#N)N(C(=O)Cc3ccccc3)[C@H]2CO)cc1 | x | x | x | x | x | 4
Cc1cc(=O)[nH]c(N/N=C/c2ccc(O)c(O)c2)n1 | -2 | 61* | 36 | -2 | 17 | x
C[C@@H]1CN([C@@H](C)CO)C(=O)c2cc(/C=C/c3ccccc3)cnc2O[C@H]1CN(C)Cc1ccccc1 | x | x | x | x | x | -4
Cc1ccc(-c2nc(-c3ccccc3)no2)c(Cl)c1 | -9 | -77 | -49 | -2 | -72* | -70
C[C@@H]1CN([C@@H](C)CO)C(=O)c2cc(NC(=O)CCC(F)(F)F)ccc2O[C@@H](C)CCCCO[C@@H]1CN(C)Cc1ccc(C(=O)O)cc1 | x | x | x | x | x | 2
Cc1ccnc(NC(=O)C2CC(=O)N(Cc3ccccc3)C2)c1 (centres undefined) | u | 18 | 90* | 0 | 7 | 24
